PubChem BioAssay (EPA / NIEHS)
Active and inactive are the calls of the source. Rule for the calls: active = hit-call score of the fitted dose curve at least 0.9, where 1 is the maximum; inactive = score below 0.9.

Read-out: ABC Transporter (ABCB11), ABCB11 (gene 8647)
Test: LTEA_HepaRG_ABCB11: Life Technologies and Expression Analysis (LTEA) Assay for ABC Transporter (ABCB11) using HepaRG (AID 2283463)
Conditions: mRNA level, 48 h; actives raise or lower the signal
Procedure: LTEA_HepaRG is a cell based, multiplexed-readout assay that uses HepaRG, a human liver cell line, with measurements taken at 48 hours after chemical dosing on a 96-well plate.LTEA_HepaRG_ABCB11 is one of 102 assay component(s) measured in the LTEA HepaRG cell culture assay. It is a marker of Steatosis/NR mediated transport.Data from the assay component LTEA_HepaRG_ABCB11 was analyzed into 1 endpoint. This assay endpoint, LTEA_HepaRG_ABCB11, was analyzed with bidirectional fitting relative to DMSO as the negative control and baseline of activity. Using a type of inducible reporter, measures of mRNA induction for gain or loss-of-signal activity can be used to understand regulation of transcription factor activity. To generalize the intended target to other relatable targets, this assay endpoint is annotated to the transporter intended target family, where the subfamily is ABC transporter.
A total of 1060 chemcials from the ToxCast library were tested in eight-point concentration-response experiments. Cell culture and cytotoxicity assays were conducted at Thermo Fisher Scientific's Custom Services facility (Madison, WI). A single lot of human HepaRG cells (Thermo Fisher Scientific, Frederick, MD) was used for the cell culture experiments. 96-well format collagen type I coated plates of human HepaRG cells were prepared using established methods. Briefly, cryopreserved HepaRG cells were thawed, plated at a density of approximately 100,000 cells/well in HepaRG Thaw, Plate, and General Purpose media (HPRG770, Thermo Fisher Scientific), and incubated for 48 hours. 0.5% DMSO was selected as vehicle control to balance the requisite need of DMSO in HepaRG cultures to maintain differentiation (for example, baseline metabolism, proportions of hepatocytes vs. cholangiocytes), while enabling further hepatic receptor pathway activation (for example, PXR and CAR) in response to chemical exposure. 48 hours after plating, the culture medium was replaced with HepaRG Serum-Free Incudtion Media. Cells were exposed to each test chemical in duplicate and maintained in CO2 incubators for another 48 hours. Chemical plates were thawed to room temperature and 200x concentrations of treatment groups were prepared. 8-point conentration-reponse curves were made with the highest exposure at 100 uM, followed by half-log dilutions, all in 0.5% DMSO. Each test plate contained variouse controls, induction positive controls (1mM phenobarbital), cytotoxicity positive controls ([…] aflatoxin B1), vehicle controls (0.5% DMSO), and total lysis controls (0.5% DMSO). Cell morphology images were taken using an Essen IncuCyte FLR automated microscope, with six 96-well plates imaged in about 24 minutes. Images were captured and exported and JPEG files. Spent culture media was transfered to black-well plates for the LDH assay, and remaining media was sorted at -80 C for later use. Cells were treated with RLT buffer and frozen until shipped for gene expression analysis. Total RNA was isolated from the cell suspension in 75 uL of Buffer RLT (Qiagen, Germantown, MD 20874) by Quintiles/Expression Analysis (Durham, NC) using a custom isolation procedure. Total RNA from each plate well was transferred to a preamplification plate. Fluidigm's 96.96 Dynamic ArrayTM (Fluidigm, Amsterdam, the Netherlands) technology was used for gene expression analyses by quantitative reverse transcription polymerase chain reaction (qRT-PCR, performed by Quintiles/Expression Analysis, Durham, NC)89. Standard TaqManTM Assays (Applied Biosystems/ThermoFisher Scientific, Foster City, CA) were used to assess the expression of 93 genes selected based on their selectivity and sensitivity to important hepatic receptors known to be modulated by environmental chemicals; importance in human hepatocyte functionality; and hepatotoxicity. […]

Compound	outcome	AC50
CC1(C)C(=O)NC(=O)N1CO	inactive	–
CCCCCCCCCCCCCCCCO	inactive	–
O=C1c2c(O)cccc2Cc2cccc(O)c21	inactive	–
NCCOCCOCCN	inactive	–
O=C(O)CC(O)(CC(=O)O)C(=O)O	inactive	–
O=C(O)c1[nH]n(-c2ccc(S(=O)(=O)O)cc2)c(=O)c1N=Nc1ccc(S(=O)(=O)O)cc1	inactive	–
Oc1ccccc1O	inactive	–
CCOCCOCCO	inactive	–
COc1ccc(C(=O)Nc2nc3ccccc3c(NCc3ccccc3)c2C#N)cc1	–	13.3 µM (active)
NC(=Nc1ccccc1)Nc1ccccc1	inactive	–
CC(C)OC(=O)C(C)(C)Oc1ccc(C(=O)c2ccc(Cl)cc2)cc1	inactive	–
NC1CCCCC1	inactive	–
COC(=O)CCC(=O)OC	inactive	–
CC(COCC(C)OC(=O)c1ccccc1)OC(=O)c1ccccc1 (stereo not given)	inactive	–
CCCCOC(=O)CCCCC(=O)OCCCC	inactive	–
Cn1cnc2c1c(=O)[nH]c(=O)n2C	inactive	–
O=Cc1ccccc1C=O	inactive	–
O=C1CCCCC1	inactive	–
CCCCCCCC(=O)OC	inactive	–
CCCC[C@H]1CN(CC2CCOCC2)C(=O)OC12CCN(C1(C)CCN(C(=O)c3c(C)ncnc3C)CC1)CC2	inactive	–

Compound	outcome	AC50
O=C(NS(=O)(=O)/C=C/c1cccs1)c1ccc(F)cc1Br	–	50 µM (active)
Cc1ccc(C(C)(C)C)c(O)c1	inactive	–
CC(C)NCC(O)c1ccc(O)c(O)c1 (stereo not given)	–	0.147 µM (active)
c1ccc2occc2c1	inactive	–
COC(=O)CCCC(=O)OC	inactive	–
O=C1O[C@H]([C@H](O)CO)C(O)=C1O	inactive	–
CC(=O)[C@@]1(O)CC[C@H]2[C@@H]3CCC4=CC(=O)CC[C@]4(C)[C@H]3CC[C@@]21C	inactive	–
O=C(O)CN(CC(=O)O)CC(=O)O	inactive	–
CCC(C)N(C)C(=O)c1cc2ccccc2c(-c2ccccc2Cl)n1 (stereo not given)	inactive	–
CCCCCCC(C=O)=Cc1ccccc1	inactive	–
COC(=O)[C@H]1[C@H]2C[C@@H]3c4[nH]c5cc(OC)ccc5c4CCN3C[C@H]2C[C@@H](OC(=O)c2cc(OC)c(OC)c(OC)c2)[C@@H]1OC	–	31.4 µM (active)
CC(=O)O	inactive	–
Cc1cc(SC2=C(O)C[C@@](CCc3ccc(N)cc3)(C(C)C)OC2=O)c(C(C)(C)C)cc1CO	–	50 µM (active)
Nc1nc(Cl)nc2c1ncn2[C@H]1C[C@H](O)[C@@H](CO)O1	–	0.593 µM (active)
CC(=O)OCC(COC(C)=O)OC(C)=O	inactive	–
O=NO	inactive	–
CC(C)COC(=O)CCCCC(=O)OCC(C)C	inactive	–
COc1ccc(OC(F)(F)F)cc1CN[C@H]1CCCN[C@H]1c1ccccc1	inactive	–
O=C(O)c1cccnc1	inactive	–
O=C(Oc1ccccc1)c1cccc(C(=O)Oc2ccccc2)c1	inactive	–
